# CHRM1 agonist = activates human CHRM1 receptor | P11229 | CHO-K1 hM1, Fluo-8 calcium fluorescence, agonist mode; 0% DMSO, 100% acetylcholine EC100 | activation, % at 3 µM | 0.33% of 360,000 active | AID 588814;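 active = activation above the run's mean compound activation plus 3 SD, cut at about 16% in these data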;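 note: peak over basal fluorescence ratio within a 140 s kinetic read after compound addition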
# Target sequence (P11229 whole entry, looked up): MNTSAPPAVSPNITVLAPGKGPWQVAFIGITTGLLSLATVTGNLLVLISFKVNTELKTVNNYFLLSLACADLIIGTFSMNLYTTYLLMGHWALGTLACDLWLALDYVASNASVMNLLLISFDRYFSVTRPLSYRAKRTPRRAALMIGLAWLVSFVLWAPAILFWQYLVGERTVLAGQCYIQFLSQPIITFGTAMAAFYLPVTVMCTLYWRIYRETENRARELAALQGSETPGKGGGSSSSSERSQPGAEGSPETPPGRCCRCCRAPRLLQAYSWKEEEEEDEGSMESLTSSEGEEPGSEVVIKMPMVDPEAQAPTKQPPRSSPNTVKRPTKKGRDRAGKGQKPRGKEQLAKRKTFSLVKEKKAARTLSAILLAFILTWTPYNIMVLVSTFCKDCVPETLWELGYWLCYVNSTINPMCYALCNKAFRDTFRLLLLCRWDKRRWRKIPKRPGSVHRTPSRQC
# M1 ag parental = counter-screen for M1 agonists: effect in parental CHO-K1 cells | Fluo-8 calcium fluorescence; scaled to maximal ATP response, vehicle zero | activation, % at 3 µM | 0.48% of 360,000 active; in the data active = activation above about 15%;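 note: untransfected CHO-K1 host cells lacking M1 receptor as counterscreen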
# M1 antag = blocks human M1 muscarinic receptor. P11229. CHO-K1 hM1, Fluo-8 calcium fluorescence, ACh EC80 antagonist. inhibition, % at 3 µM. 1.3% of 360,000 active. AID 588852;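 active = percent inhibition above its own plate's cutoff, namely the mean of that plate's compound wells plus 3 SD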;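 note: peak over basal fluorescence ratio during 140 s after agonist addition; 0% = ACh EC80 plus DMSO and 100% = DMSO alone without agonist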
# CHO-K1 Ca PAM = nonselective activator or artifact in parental CHO-K1 calcium assay. activation, % at 3 µM. 0.02% of 360,000 active. ATP EC20, Fluo-8 calcium fluorescence; 0% at ATP EC20, 100% at ATP max;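 active = activation above the run cutoff, the mean activation of all test compounds plus 3 SD, cut at about 40% in these data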;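 note: peak over basal fluorescence ratio in a 140 s read after ATP addition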
# CHO-K1 Ca antag = M1 antagonist counterscreen hit in parental CHO-K1 cells; ATP-induced calcium, Fluo-8 fluorescence; inhibition, % at 3 µM; 0.6% of 360,000 active;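 active = inhibition above a per-plate cutoff, the plate's mean sample inhibition plus 3 SD, cut at about 24% in these data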;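 note: 0% = DMSO plus EC80 ATP and 100% = DMSO alone without ATP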
# M1 PAM = human CHRM1 positive allosteric modulation; 0.088% of 360,000 active; CHO-K1 hM1, Fluo-8 calcium fluorescence, ACh EC20; 0% = ACh EC20, 100% = maximal ACh; activation, % at 3 µM; P11229; AID 588819; in the data active = activation above about 19%, passing the limit was not always enough
# Starred values were filed as active, the others as inactive; . = not tested or not shown. In the library only some 2.4% were active in any assay of this set; here they are far more common.
SMILES,CHRM1 agonist,M1 ag parental,M1 antag,CHO-K1 Ca PAM,CHO-K1 Ca antag,M1 PAM
Cc1sc2ncnc(NCC(c3ccccc3)N(C)C)c2c1C (stereo not drawn),-11,4,57*,-17,7,-31
CC(=O)N1CC(C)Sc2ccc(S(=O)(=O)NCCc3cccc(C)c3)cc21 (stereo not drawn),2,13,24,-20,5,-13
COc1ccc(Cc2c(-c3ccc(OC)c(OC)c3)nc3ccc(C)cn23)c(C)c1,-6,0,-8,-10,-3,-2
CCOC(=O)[C@@H]1CSCCS(=O)(=O)N1,-2,0,-9,10,-11,6
CC(C)Oc1cccc(C(=O)C2CCCN(Cc3cnn(C(C)C)c3)C2)c1 (stereo not drawn),-13,0,12,21,-6,-17
COc1cccc(C(O)c2ncc(-c3ccc(C(F)(F)F)cc3)[nH]2)c1 (stereo not drawn),-7,1,-6,-4,5,-8
CC1CCN(C(=O)CN(CCc2ccccc2)S(C)(=O)=O)CC1,-6,0,-8,-6,4,9
O=C(NCC(c1ccccc1Cl)N1CCCC1)c1ccc(N2CCCC2=O)cc1 (stereo not drawn),-8,0,56*,-1,-5,-25
CCN(C(=O)C1CC1)C1CCS(=O)(=O)C1 (stereo not drawn),-1,0,5,-18,8,3
O=C(CN1C(=O)COc2ccccc21)NCCN1CCC(Cc2ccccc2)CC1,-3,6,30*,13,-5,-20
O=C(Nc1ccc(Cl)c(Cl)c1)Nc1ccon1,4,11,24*,-20,20,-15
CCOC(=O)C1=C[C@@H](C(C)(C)C)N(S(=O)(=O)c2ccc(C)cc2)[C@H]1c1ccccc1Cl,-4,1,25,-5,24*,-17
CCN(CC(=O)Nc1c(F)cccc1F)C(=O)c1cc(S(=O)(=O)N2CCOCC2)ccc1N1CCCC1,-3,0,-9,-3,8,5
CN(Cc1ccccc1)S(=O)(=O)c1ccc2c(c1)n(C)c(=O)c(=O)n2C,-4,0,-14,12,0,7
CCSc1nnc(NC(=O)NC(C)(C(F)(F)F)C(F)(F)F)s1,-5,9,4,16,5,-1
COC(=O)C1(c2ccccc2)NC(c2cccs2)C2C(=O)N(C)C(=O)C21 (stereo not drawn),-1,0,0,9,-9,3
O=C(Nc1ccccc1)C(Cc1cccs1)c1nn[nH]n1 (stereo not drawn),-3,0,-9,7,-2,6
Cc1ccc(S(=O)(=O)NCCC(=O)N2CCCCCCC2)cc1,-3,0,-9,-6,-12,5
COC(=O)c1ccc(CN2CCCC(CNC(=O)Cc3ccc(OC)cc3)C2)cc1 (stereo not drawn),30*,1,14,6,-13,-6
CCN1CCN(c2ccc(NC(=O)c3ccc(Cl)c(N4CCCC4=O)c3)cc2)CC1,-13,0,23*,1,-3,-20
COc1ccccc1NS(=O)(=O)c1ccc(C)c(C(=O)N2CCCC2)c1,2,0,-18,8,-20,26*
CCN1C(=O)c2ccccc2S(=O)(=O)c2ccc(C(=O)N3CCOCC3)cc21,-11,1,-20,15,-3,9
CCOc1ccc(-c2cnc3n2CCC3)cc1,-5,0,1,31,-19,-6
COc1ccc2ccc(OCC(=O)Nc3cc(C)on3)cc2c1,-1,0,-3,16,-20,2
O=C(c1coc2ccccc2c1=O)N1CCN(c2cccc(C(F)(F)F)c2)CC1,-11,1,54*,3,-17,-34
SMILES,CHRM1 agonist,M1 ag parental,M1 antag,CHO-K1 Ca PAM,CHO-K1 Ca antag,M1 PAM
Cc1ccc(-c2nc3ncccc3o2)cc1NC(=O)C(C)(C)C,-2,2,-21,28,-15,10
CCC(=O)Nc1ccc2c(c1)nc1n2CCSC1,-3,0,9,-7,24*,0
COc1ccc(CCNC(=O)Nc2cccc([N+](=O)[O-])c2)cc1OC,-2,5,5,18,-12,-1
CCOC(=O)CSc1ccc(C(=O)NCCCN2CCOCC2)cc1[N+](=O)[O-],-11,1,65*,16,-6,-32
CC(=O)CC(c1ccccc1)S(=O)(=O)c1ccc(C)cc1 (stereo not drawn),-2,0,27*,-6,9,-4
Cc1cc2c(c(=O)n1CC1CCCO1)C(c1ccc3c(c1)OCO3)C(C#N)=C(N)O2 (stereo not drawn),-1,0,-8,20,-9,9
CCCCOCCCNc1ncnc2c1[nH]c1ccccc12,4,11,35*,-8,30*,-22
CC1CCC(NC(=O)C2CCN(c3c4c(nc5ncnn35)CCC4)CC2)CC1 (stereo not drawn),-5,0,-9,-1,-6,4
O=C(Nc1ccc(Cl)c(Cl)c1)Nc1ccc(Br)cc1F,0,11,28,1,28*,-19
O=C(CN1CCc2ccccc2C1)Nc1ccccc1F,-4,0,-10,-1,-2,3
CCN(CC)S(=O)(=O)c1cccc(NC(=O)CN2C(=O)NC3(CCC(C)CC3)C2=O)c1 (stereo not drawn),-1,0,-11,-23,-4,6
CC(=O)Nc1ccc(S(=O)(=O)N(C)c2ccc(OCC(=O)Nc3ccccc3C(C)=O)cc2)cc1,-3,5,36*,-19,15,-15
CCOc1ccc(S(=O)(=O)N2CCC(C(=O)Nc3cc(S(C)(=O)=O)ccc3Cl)CC2)cc1,4,5,2,14,-22,4
O=C(Nc1ccn(CCCN2CCN(c3ncccn3)CC2)c(=O)n1)OCc1ccccc1,-12,0,22*,3,3,-19
COc1ccc(NS(=O)(=O)c2ccc(C(=O)N(C)Cc3ccc(C)o3)cc2)cc1,20*,13,-1,2,-4,4
CCOc1cc(OCC)cc(C(=O)N2CCC[C@@H]2C(=O)N2CCC[C@@H]2C(=O)NCc2ccccc2Cl)c1,.,17*,.,-4,10,.
